Molecules are shown by their SMILES. Inconclusive results are not listed. Activity calls are given as the source filed them. Unless noted, the call rests on the fitted dose curve; in most records, active means well fitted curve in the direction sought with a large enough effect; inconclusive means small, poorly fitted or top-dose-only effect, or another doubt; inactive means no such curve, though single readings can be large; an effect the other way counts as inactive or inconclusive.

A short description of test [1]: Validation of Assay for Modulators of Lamin A Splicing (AID 1459; active means well fitted curve in the direction sought with a large enough effect in the signal ratio; the % refers to the signal ratio;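 further: cells exposed to compound for two days before reading; ratio rise marks activators and ratio drop marks inhibitors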). Summed up: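 HeLa S3 lamin A-EGFP/DsRed2 stable clone, 600 cells/well, Opti-MEM 2% FBS; compounds by pin tool; 48 hrs, 37 °C/5% CO2; Acumen 488 nm scan, objects 10-100 um; GFP/RFP intensity ratio.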
A short description of test [2]: Counterscreen for APE1 Inhibitors: Fluorescent Dye Displacement Validation Assay (AID 1707). Summed up: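 Assay buffer: Tris-HCl pH7.5 with 50mM NaCl, 2 mM MgCl2, 0.01% Tween-20. Dye 250 nM, duplex 50 nM final. Readout: decrease in ThO endpoint fluorescence, 480 nm excitation, 540 nm emission.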
Test [3] is described as follows: qHTS for differential inhibitors of proliferation of Plasmodium falciparum line 7G8 (AID 1815).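 Further: parasite growth measured after three days of incubation.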 Further: potency means the concentration at half of the fitted maximal effect. On the technique in general: In qHTS, concentration-response curves come from the screen itself.
A short description of test [4]: qHTS for differential inhibitors of proliferation of Plasmodium falciparum line Dd2 (AID 1882). Further: nearly all actives have a fitted effect of over 65% in size. Further: potency means the concentration at half of the fitted maximal effect. Particulars: Potency: Plasmodium falciparum Dd2 proliferation inhibition. Summed up:
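Dd2-infected erythrocytes (0.3% parasitemia, 2.5% hematocrit final) incubated with compound 72 h at 37 C, 5% CO2; lysed with saponin/Triton buffer containing SYBR Green I, incubated overnight in the dark, then read by fluorescence (485/535 nm). Normalized to 0.29 uM artemisinin and DMSO.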

Test [5] in a line: qHTS for differential inhibitors of proliferation of Plasmodium falciparum line W2 (AID 1883).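 Further: parasites grown with compound for 72 h before lysis and staining.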 Further: potency means the concentration at half of the fitted maximal effect. Particulars: Potency: Plasmodium falciparum W2 proliferation inhibition.
The nature of test [6]: qHTS for differential inhibitors of proliferation of Plasmodium falciparum line HB3 (AID 1886).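 Further: parasites grown with compound for 72 h before SYBR Green readout.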 Further: potency means the concentration at half of the fitted maximal effect. Particulars: Potency: Plasmodium falciparum HB3 proliferation inhibition.
Test [7] concerns the target Ferritin light chain (Equus caballus) (UniProt P02791). Put plainly: qHTS Validation Assay for Identification of Novel General Anesthetics (AID 2323). Further: series mostly up to about 77 µM. An outline of the steps: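 Fluorescence at 535 nm (excitation 380 nm) reported loss of 1-AMA binding to horse-spleen apoferritin (10 uM) in PBS with 50% saturated 1-aminoanthracene, after 10 min room-temperature incubation with compound; values from Hill fits of normalized response.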

Test [8] deals with ATP-dependent DNA helicase Q1 (Homo sapiens) (UniProt P46063). The test is described as follows: qHTS Validation Assay for Inhibitors of RecQ-Like Dna Helicase 1 (RECQ1) (AID 2353). Summed up: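 50 nM RECQ1T1 preincubated 15 min with compound in Tris pH 8.0 buffer with MgCl2, DTT, Tween-20 and 2.5 ug/ml poly(dI-dC); started with 200 nM TAMRA/BHQ-2 forked duplex and 2 mM ATP. Unwinding read as fluorescence (525/598 nm), two reads 2 h apart.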

Test [9] addresses alpha-glucosidase (Oryza sativa, rice) (UniProt Q653V4). The test is described as follows: Counterscreen for Glucocerebrosidase Inhibitors: qHTS Assay for Rice alpha-Glucosidase at pH 5.0 (AID 997). An outline of the steps: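 Rice alpha-glucosidase (4 nM final) with 400 uM 4-methylumbelliferyl-alpha-D-glucopyranoside in citrate buffer pH 5.0, 20 min at room temperature, stopped at pH 10; fluorescence 365/440 nm, compounds 0.7 nM–77 uM, AC50 from Hill fits.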
For orientation: The purpose of a counterscreen is to sort out artefacts and off-target activity.

Test [10] has as its target Endonuclease 4 (Escherichia coli (strain K12)) (UniProt P0A6C1). Put plainly: Counterscreen for APE1 Inhibitors: qHTS Validation Assay for Inhibitors of Endonuclease IV (AID 1708). Summed up:
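Concentration-response counterscreen run identically to the APE1 assay: 15 min room-temperature preincubation of 2 nM enzyme with compound, reaction started with 50 nM quenched abasic DNA, progress taken from kinetic fluorescence.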

A short description of test [11]: qHTS for differential inhibitors of proliferation of Plasmodium falciparum line 3D7 (AID 1876). Further: potency means the concentration at half of the fitted maximal effect.
Test [12] is described as follows: qHTS Assay for Modulators of Human Peripheral Myelin Protein 22 (PMP22) Expression/Activity (AID 1967; active means well fitted curve in the direction sought with a large enough effect in the signal ratio; the % refers to the signal ratio). Summed up: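 Luminescence ratio of Pmp22 promoter-driven green luciferase to EF-alpha-driven red luciferase, in engineered mouse MSC80 Schwann cells, served as read-out. Compounds were incubated 24h; untreated cells defined 0% Activity; curves were classified by r2, magnitude and activity.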

Test [13] has as its target DNA repair nuclease/redox regulator APEX1 (Homo sapiens) (UniProt P27695). Put plainly: qHTS Validation Assay for Inhibitors of the Human Apurinic/apyrimidinic Endonuclease 1 (APE1) (AID 1705;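 further: TAMRA fluorescence gain over two minutes as APE1 cuts a quenched THF abasic duplex; series mostly up to about 57 µM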). Summed up:
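qHTS, 1536-well. APE1 + cpd 15 min RT → 50 nM TAMRA/BHQ-2 THF-abasic dsDNA substrate → kinetic fluorescence, 3 reads/60 s; delta(read3−read1) = reaction progress. No-enzyme buffer = negative control.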

Test [14] can be described thus: qHTS for differential inhibitors of proliferation of Plasmodium falciparum line GB4 (AID 1816).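 Further: parasite growth measured after 72 h incubation.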 Further: potency means the concentration at half of the fitted maximal effect. The conditions noted are these: Potency: Plasmodium falciparum GB4 proliferation inhibition.
Test [15] can be described thus: qHTS for differential inhibitors of proliferation of Plasmodium falciparum line D10 (AID 1877).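 Further: parasites grown with compound for 72 h before DNA staining.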 Further: potency means the concentration at half of the fitted maximal effect.
In test [16] the target is RecQ-like DNA helicase BLM (Homo sapiens) (UniProt P54132). The test is described as follows: qHTS Validation Assay for Inhibitors of Bloom's syndrome helicase (BLM) (AID 2364). An outline of the steps: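 BLM 50 nM in 25 mM Tris-HCl pH 8.0, 5 mM NaCl, 2 mM MgCl2, 1 mM DTT, 0.01% Tween-20, 2.5 ug/ml poly(dI-dC); 15 min cpd preinc, RT. Start: 200 nM forked DNA + 2 mM ATP (final). TAMRA read, 2 reads 2 h apart.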

The nature of test [17]: Cell Viability - LYMP1-002 - Assay at 24 hr (AID 993). An outline of the steps:
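Human lymphoblastoid LYMP1-002 cells (2500/well) treated 24 h at 37 °C; viability as intracellular ATP by CellTiter-Glo luminescence. Tetraoctylammonium bromide as positive control; AC50 from Hill-equation fits of qHTS concentration-response.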

Test [18] in a line: Cell Viability - LYMP1-002 - Assay at 40 hr (AID 994). Further: nearly all actives have a fitted effect of over 60% in size. An outline of the steps:
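LYMP1-002 human lymphoblastoid cells (2500/well, complete medium) were treated with compounds for 40 hr at 37 C. Intracellular ATP was measured by CellTiter-Glo luminescence, and AC50 values came from Hill-equation fits of concentration-response data; tetraoctylammonium bromide was the positive control.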

Chain of Ferritin light chain (Equus caballus) (P02791 2-175 limits assumed): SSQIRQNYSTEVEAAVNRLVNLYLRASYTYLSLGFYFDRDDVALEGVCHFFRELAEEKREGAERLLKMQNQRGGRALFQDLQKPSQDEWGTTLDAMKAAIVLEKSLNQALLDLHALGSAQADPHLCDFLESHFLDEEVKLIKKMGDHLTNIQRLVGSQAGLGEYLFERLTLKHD
Chain of RecQ-like DNA helicase BLM (Homo sapiens) (P54132 whole entry, looked up): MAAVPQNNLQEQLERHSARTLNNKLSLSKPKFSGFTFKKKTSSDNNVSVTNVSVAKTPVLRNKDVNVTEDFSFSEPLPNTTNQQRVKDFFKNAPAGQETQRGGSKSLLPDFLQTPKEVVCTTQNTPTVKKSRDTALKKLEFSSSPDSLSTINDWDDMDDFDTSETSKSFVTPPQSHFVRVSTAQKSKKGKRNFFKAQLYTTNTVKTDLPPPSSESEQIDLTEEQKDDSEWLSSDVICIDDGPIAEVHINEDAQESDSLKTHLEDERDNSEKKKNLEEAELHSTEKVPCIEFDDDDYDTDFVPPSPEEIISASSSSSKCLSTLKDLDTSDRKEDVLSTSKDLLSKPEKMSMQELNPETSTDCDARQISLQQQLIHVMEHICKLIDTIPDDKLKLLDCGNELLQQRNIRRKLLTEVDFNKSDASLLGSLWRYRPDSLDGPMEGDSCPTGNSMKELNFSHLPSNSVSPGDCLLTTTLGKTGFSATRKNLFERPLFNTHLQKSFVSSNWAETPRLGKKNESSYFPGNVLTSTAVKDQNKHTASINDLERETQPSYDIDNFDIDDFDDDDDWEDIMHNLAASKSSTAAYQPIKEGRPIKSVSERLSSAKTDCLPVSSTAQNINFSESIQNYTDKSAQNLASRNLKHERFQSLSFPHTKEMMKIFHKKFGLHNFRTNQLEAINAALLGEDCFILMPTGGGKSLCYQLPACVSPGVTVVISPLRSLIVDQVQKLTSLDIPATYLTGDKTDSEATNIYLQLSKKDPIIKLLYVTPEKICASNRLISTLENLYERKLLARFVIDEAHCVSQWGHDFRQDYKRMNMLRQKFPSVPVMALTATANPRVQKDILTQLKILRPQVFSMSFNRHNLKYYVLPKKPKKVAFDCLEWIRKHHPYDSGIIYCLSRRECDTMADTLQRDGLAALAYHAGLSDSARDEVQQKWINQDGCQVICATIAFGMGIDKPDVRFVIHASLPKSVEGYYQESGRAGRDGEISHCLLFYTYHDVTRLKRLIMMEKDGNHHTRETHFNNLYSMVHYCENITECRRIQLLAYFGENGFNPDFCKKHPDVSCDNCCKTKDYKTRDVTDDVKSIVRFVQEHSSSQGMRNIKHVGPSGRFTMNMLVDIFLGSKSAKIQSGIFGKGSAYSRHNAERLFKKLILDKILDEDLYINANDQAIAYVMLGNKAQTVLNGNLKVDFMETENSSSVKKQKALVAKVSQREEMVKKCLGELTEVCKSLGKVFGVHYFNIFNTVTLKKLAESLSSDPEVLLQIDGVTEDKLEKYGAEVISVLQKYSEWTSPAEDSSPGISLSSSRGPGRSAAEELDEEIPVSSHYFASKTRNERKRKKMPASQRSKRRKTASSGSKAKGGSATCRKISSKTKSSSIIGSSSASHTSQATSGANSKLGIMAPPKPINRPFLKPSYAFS
Chain of ATP-dependent DNA helicase Q1 (Homo sapiens) (P46063 whole entry, looked up): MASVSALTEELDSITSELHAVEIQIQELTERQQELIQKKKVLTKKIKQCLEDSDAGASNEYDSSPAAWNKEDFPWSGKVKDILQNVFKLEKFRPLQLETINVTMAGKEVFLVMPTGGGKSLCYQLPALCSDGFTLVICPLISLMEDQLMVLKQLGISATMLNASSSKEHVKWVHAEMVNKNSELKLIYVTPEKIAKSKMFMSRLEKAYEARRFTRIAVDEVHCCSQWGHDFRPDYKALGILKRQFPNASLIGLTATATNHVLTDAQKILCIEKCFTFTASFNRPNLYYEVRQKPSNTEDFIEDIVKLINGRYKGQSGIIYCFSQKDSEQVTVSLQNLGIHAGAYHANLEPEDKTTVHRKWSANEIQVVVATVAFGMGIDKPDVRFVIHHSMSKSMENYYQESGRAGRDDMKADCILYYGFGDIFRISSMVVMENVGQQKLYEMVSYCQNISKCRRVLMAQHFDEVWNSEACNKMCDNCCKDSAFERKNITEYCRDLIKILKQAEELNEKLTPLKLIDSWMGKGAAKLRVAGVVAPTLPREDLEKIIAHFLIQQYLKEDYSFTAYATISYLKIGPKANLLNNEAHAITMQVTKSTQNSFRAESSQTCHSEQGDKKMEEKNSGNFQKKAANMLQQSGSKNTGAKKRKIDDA
Chain of DNA repair nuclease/redox regulator APEX1 (Homo sapiens) (P27695 whole entry, looked up): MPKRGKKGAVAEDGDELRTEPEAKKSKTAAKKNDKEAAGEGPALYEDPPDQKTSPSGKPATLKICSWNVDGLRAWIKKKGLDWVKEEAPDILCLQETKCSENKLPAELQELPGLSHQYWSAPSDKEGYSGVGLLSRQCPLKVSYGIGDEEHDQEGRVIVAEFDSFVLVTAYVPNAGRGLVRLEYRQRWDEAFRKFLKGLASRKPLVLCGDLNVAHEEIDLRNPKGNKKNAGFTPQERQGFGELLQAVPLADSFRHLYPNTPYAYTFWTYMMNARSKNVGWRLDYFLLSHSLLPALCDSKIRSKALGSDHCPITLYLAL

In the case of `Cc1cc(NC(=O)Nc2ccc3c(ccn3C)c2)sn1`, the call in [1] was inactive. The Potency result in test [2], in [4], in test [7] and in test [8] was “inactive” each time. The Potency in [3] is 7.94 µM (active); in test [5] it was 7.94 µM (active); in [6], 12.6 µM (active).

With `N=C(N)SCCc1ccc(CCSC(=N)N)cc1`, the compound was called inactive in test [9], in test [1] and in test [12]. In addition, the Potency result in test [2], in test [10], in test [11], in test [4], in test [6] and in test [7] was “inactive” each time. Besides, in test [8], the Potency entry is “inactive”. In addition, the Potency in test [5] is 11.2 µM (active).

Turning to `c1ccc(-c2ccccn2)nc1`, the compound was classed as inactive in [9], in test [1] and in test [12]. For the same compound, the Potency entry in test [13], in [2], in [10], in test [14], in [11] and in test [15] was “inactive” each time. Further, the Potency entry in [4], in [6], in test [7] and in test [8] was “inactive” in each case.

For `COc1ccc(/C=C/C(=O)Nc2ccccc2C(=O)O)cc1OC`, the compound was classed as inactive in [1]. Also, the Potency entry in test [10], in [4], in test [7], in test [8] and in [16] was “inactive” each time.

Take `CC(C)(C)NCC(O)COc1nsnc1N1CCOCC1` (centres undefined): the compound was called inactive in test [1] and in test [12]. The Potency entry in test [13], in test [2], in [10], in test [11], in [15] and in test [4] was “inactive” each time. Also, the Potency entry in [6], in [7] and in test [8] was “inactive” each time.

Take `CC(=O)SCC[N+](C)(C)C`: the compound was classed as inactive in test [1] and in [12]. In addition, the Potency result in test [13], in [2], in [3], in test [14], in test [11] and in test [15] was “inactive” each time. Further, the Potency entry in [4], in [5], in test [6], in [7] and in test [8] was “inactive” each time.

As to `N.N.O=C(O)C1(C(=O)O)CCC1.[Pt]`, the call in test [9] and in [1] was inactive. The Potency entry in test [2], in test [10], in test [4], in [7] and in test [8] was “inactive” throughout. The Potency in test [11] was 12.6 µM (active); in [5], 10 µM (active).

For the compound `CN[C@H](CC(C)C)C(=O)N[C@H]1C(=O)N[C@@H](CC(N)=O)C(=O)N[C@H]2C(=O)N[C@H]3C(=O)N[C@H](C(=O)N[C@H](C(=O)O)c4cc(O)cc(O)c4-c4cc3ccc4O)[C@H](O)c3ccc(c(Cl)c3)Oc3cc2cc(c3O[C@@H]2O[C@H](CO)[C@@H](O)[C@H](O)[C@H]2O[C@H]2C[C@](C)(N)[C@H](O)[C@H](C)O2)Oc2ccc(cc2Cl)[C@H]1O`, the result in [1] and in test [12] was inactive. Also, the Potency result in test [13], in [2], in test [3], in test [14], in test [11] and in test [15] was “inactive” in each case. Moreover, the Potency entry in [4], in [5], in [6], in test [7], in [8] and in test [16] was “inactive” throughout.

As for `CN1CCC[C@H]1c1cccnc1`, the Potency entry in test [17], in [18], in test [2], in test [10], in [3] and in test [14] was “inactive” throughout. Besides, the Potency result in test [11], in [15], in test [4], in [5], in test [6] and in test [7] was “inactive” throughout. The Potency result in test [8] was “inactive”. Besides, the compound was classed as inactive in [1] and in test [12].

On to `CC(C)NCC(O)COc1cccc2ccccc12` (centres undefined), for which the Potency result in [17], in [18], in test [2], in [10], in test [7] and in test [8] was “inactive” in each case. Also, in test [16], the Potency entry was “inactive”. In addition, in [1], the compound was called inactive. For the same compound, the Potency in test [3] is 4.47 µM (active); in test [14], 2.51 µM (active); in test [15], 11.2 µM (active); in test [4], 8.91 µM (active); in test [5], 2.82 µM (active); in test [6] it was 12.6 µM (active).
